Screen size: about 310,000 compounds; about 14,000 (4.5%) showed an effect of 50% or more. Effects have a minus sign here. This is one part of a sample in which strong results are shown more often than they occur.
Target: human ether-à-go-go-related gene (hERG) potassium channel (human, UniProt Q12809)
Assay: primary screen, population patch clamp on CHO cells stably expressing hERG; higher = less effect of the substance
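Note: peak tail current of the secondary pulse compared with the same well before compound.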

human ether-à-go-go-related gene (hERG) potassium channel, sequence (Q12809 whole entry, looked up): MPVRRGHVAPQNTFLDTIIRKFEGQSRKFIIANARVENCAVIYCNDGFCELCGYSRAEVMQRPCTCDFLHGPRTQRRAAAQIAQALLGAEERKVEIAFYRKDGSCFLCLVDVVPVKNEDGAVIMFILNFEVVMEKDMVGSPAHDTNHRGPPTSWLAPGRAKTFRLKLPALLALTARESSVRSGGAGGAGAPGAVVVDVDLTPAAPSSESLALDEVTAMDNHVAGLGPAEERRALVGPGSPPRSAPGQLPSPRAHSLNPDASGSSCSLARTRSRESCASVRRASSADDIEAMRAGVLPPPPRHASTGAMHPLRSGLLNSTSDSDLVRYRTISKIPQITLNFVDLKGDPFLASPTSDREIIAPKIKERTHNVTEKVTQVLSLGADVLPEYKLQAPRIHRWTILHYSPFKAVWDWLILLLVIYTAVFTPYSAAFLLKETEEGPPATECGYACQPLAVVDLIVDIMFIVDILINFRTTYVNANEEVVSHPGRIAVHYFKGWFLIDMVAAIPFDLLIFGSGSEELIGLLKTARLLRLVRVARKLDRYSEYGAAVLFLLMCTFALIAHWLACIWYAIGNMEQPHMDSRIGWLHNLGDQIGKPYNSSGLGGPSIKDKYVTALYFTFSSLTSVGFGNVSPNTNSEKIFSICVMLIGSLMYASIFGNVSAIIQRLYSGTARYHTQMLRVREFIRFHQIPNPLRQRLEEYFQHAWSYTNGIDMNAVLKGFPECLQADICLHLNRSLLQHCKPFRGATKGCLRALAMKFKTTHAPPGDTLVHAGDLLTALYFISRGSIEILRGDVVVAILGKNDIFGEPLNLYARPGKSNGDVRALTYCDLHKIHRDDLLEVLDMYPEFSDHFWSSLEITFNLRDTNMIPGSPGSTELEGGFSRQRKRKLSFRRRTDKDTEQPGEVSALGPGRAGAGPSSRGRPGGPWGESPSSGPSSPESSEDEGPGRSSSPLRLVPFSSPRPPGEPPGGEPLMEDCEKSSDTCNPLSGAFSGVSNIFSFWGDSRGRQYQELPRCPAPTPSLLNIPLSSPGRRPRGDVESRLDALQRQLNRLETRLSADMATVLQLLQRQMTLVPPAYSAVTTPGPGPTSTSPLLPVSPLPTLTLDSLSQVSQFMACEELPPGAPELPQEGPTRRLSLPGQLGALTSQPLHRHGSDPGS

Going from C/C(CC(=O)Nc1ccc([N+](=O)[O-])cc1)=N/NC(=O)C1C2CCCCC21 (stereo not drawn) to CCOCCCN(C)C1CCN(C(=O)c2oc3ccccc3c2NC(=O)c2ccc([N+](=O)[O-])cc2)CC1, the “hERG current change (%, negative = inhibition) at 10uM” value falls from -21.7% to -75.9%.

Compared with O=C(Nc1ccc(NC(=O)c2ccc3c(c2)OCO3)cc1)c1cccc(Cl)c1, COc1cc2c(cc1NC(=O)c1cccc([N+](=O)[O-])c1)oc1ccccc12 is lower in “hERG current change (%, negative = inhibition) at 10uM” value: 24.9% for the first, 1.9% for the second.

Going from Cc1onc(-c2ccccc2)c1C(=O)OCCOc1ccc([N+](=O)[O-])cc1[N+](=O)[O-] to O=C(Nc1c(C(=O)N2CCOCC2)oc2ccccc12)c1cccc([N+](=O)[O-])c1, the “hERG current change (%, negative = inhibition) at 10uM” value falls from -17.9% to -20.2%.

First: O=C(CCN1C(=O)COc2ccccc21)NCc1cccnc1
Second: O=C(O)Cc1cccc2ccccc12
The “hERG current change (%, negative = inhibition) at 10uM” value of the first is lower: 6.28% for the first, 16.6% for the second.

Going from Cc1c(NC(=O)C2CC(c3ccc(F)cc3)=NO2)c(=O)n(-c2ccccc2)n1C (stereo not drawn) to Cc1[nH]n(-c2ccccc2)c(=O)c1N=Nc1ccc(C(=O)O)cc1, the “hERG current change (%, negative = inhibition) at 10uM” value rises from -3.93% to 25.7%.

Going from O=S(=O)(NN=C1CCCCCCC1)c1ccc(Br)cc1 to CN(CC(=O)NCCCc1ccccc1)S(=O)(=O)c1ccc(Br)cc1, the “hERG current change (%, negative = inhibition) at 10uM” value falls from 4.3% to -7.88%.

Compared with Cc1ccc(-c2noc(CN(C)C(=O)c3ccc(Br)o3)n2)cc1, Cc1ccc(S(=O)(=O)Cc2ccc(C(=O)N3CCC(C(N)=O)CC3)o2)cc1 is higher in “hERG current change (%, negative = inhibition) at 10uM” value: -18.7% for the first, 30.7% for the second.

Compared with O=C(CCCn1c(=O)[nH]c2ccsc2c1=O)NCc1cccs1, Cc1ccccc1OCC(O)Cn1c(NCc2ccco2)nc2c1c(=O)[nH]c(=O)n2C (stereo not drawn) is higher in “hERG current change (%, negative = inhibition) at 10uM” value: 4.11% for the first, 4.8% for the second.

Compared with CCCCN(C(=O)CN1C(=O)C2CC=CCC2C1=O)c1c(N)n(CCC)c(=O)[nH]c1=O (stereo not drawn), CCCCN(C)C(=O)CCC(=O)Nc1ccc2nc(N3CCN(C)CC3)cc(C)c2c1 is higher in “hERG current change (%, negative = inhibition) at 10uM” value: 4.14% for the first, 11% for the second.

First: CCCOc1ccc(/C=C2\SC(N)=NC2=O)cc1OC
Second: COc1ccc(NC(=O)n2ncc3cc(Cl)ccc32)cc1OC
The “hERG current change (%, negative = inhibition) at 10uM” value of the first is lower: 3.66% for the first, 21.3% for the second.

Compared with O=C(O)c1cccc2c(/C=N/Nc3ccccn3)c[nH]c12, CC1(C)SC(=S)N(/N=C/c2cccnc2)C1N(O)C(=O)Nc1ccccc1 (stereo not drawn) is lower in “hERG current change (%, negative = inhibition) at 10uM” value: -1.13% for the first, -5.91% for the second.

First: CC(C)N(CCNC(=O)C1CCCN(c2ncnc3c2nc2n3CCCCC2)C1)Cc1ccccc1 (stereo not drawn)
Second: CC(C)N(Cc1ccccc1)C(=O)C1CCCN(c2ncnc3c2nc2n3CCCCC2)C1 (stereo not drawn)
The “hERG current change (%, negative = inhibition) at 10uM” value of the first is higher: -37.3% for the first, -44.3% for the second.

First: Cc1ccccc1N(C)C(=O)C1CCCN(c2ncnc3c2nc2n3CCCCC2)C1 (stereo not drawn)
Second: CN(C(=O)C1CCCN(c2ncnc3c2nc2n3CCCCC2)C1)c1cccc(Cl)c1 (stereo not drawn)
The “hERG current change (%, negative = inhibition) at 10uM” value of the first is higher: -7.96% for the first, -45.9% for the second.

Compared with O=C(NCC1CCN(Cc2ccc(F)cc2)CC1)C1CCCN(c2ncnc3c2nc2n3CCCCC2)C1 (stereo not drawn), O=C(NCC1CCN(Cc2ccc(Cl)cc2)CC1)C1CCCN(c2ncnc3c2nc2n3CCCCC2)C1 (stereo not drawn) is lower in “hERG current change (%, negative = inhibition) at 10uM” value: -39.6% for the first, -65.7% for the second.

Going from CN(Cc1ccccc1)C(=O)C1CCCN(c2ncnc3c2nc2n3CCCCC2)C1 (stereo not drawn) to O=C(NCc1ccccc1)C1CCCN(c2ncnc3c2nc2n3CCCCC2)C1 (stereo not drawn), the “hERG current change (%, negative = inhibition) at 10uM” value falls from -66% to -69.1%.

First: CN(Cc1ccco1)C(=O)C1CCCN(c2ncnc3c2nc2n3CCCCC2)C1 (stereo not drawn)
Second: CCN(C(=O)C1CCCN(c2ncnc3c2nc2n3CCCCC2)C1)c1cccc(Cl)c1 (stereo not drawn)
The “hERG current change (%, negative = inhibition) at 10uM” value of the first is higher: 5.57% for the first, -62.5% for the second.

Going from Cc1ccc(CNC(=O)C2CCCN(c3ncnc4c3nc3n4CCCCC3)C2)cc1 (stereo not drawn) to Cc1ccc(CN2CCC(CNC(=O)C3CCCN(c4ncnc5c4nc4n5CCCCC4)C3)CC2)cc1 (stereo not drawn), the “hERG current change (%, negative = inhibition) at 10uM” value rises from -49% to -45%.

First: O=C(C1CC1)N1CCCN(C(=O)C2CC2)CC1
Second: CCOC(=O)N1CCC(NC(=O)C2CCCN(C(=O)c3cc4sccc4n3C)C2)CC1 (stereo not drawn)
The “hERG current change (%, negative = inhibition) at 10uM” value of the first is higher: 16.3% for the first, -5.34% for the second.

Going from CCC1(C)Cc2ccccc2-c2nc(NCCCO)n(-c3ccccc3)c(=O)c21 (stereo not drawn) to CC1(C)Cc2cccc(OCC(=O)N3CCN(c4ccccc4)CC3)c2O1, the “hERG current change (%, negative = inhibition) at 10uM” value rises from -48.6% to -45.6%.

Compared with c1ccc(COc2ccccc2CNc2nn[nH]n2)cc1, CC1=CC(C)(C)N(C(=O)c2ccccc2)c2ccccc21 is lower in “hERG current change (%, negative = inhibition) at 10uM” value: 13.1% for the first, -8.02% for the second.

Compared with O=C(Nc1sc2c(c1C(=O)NCC(O)CO)CCCC2)c1ccccc1 (stereo not drawn), CC1CCc2c(sc(NC(=O)CCC(=O)O)c2C(=O)NC2CC2)C1 (stereo not drawn) is higher in “hERG current change (%, negative = inhibition) at 10uM” value: 6.02% for the first, 18.1% for the second.

Going from O=C(COC(=O)CNC(=O)c1cccs1)Nc1ccc(C(F)(F)F)cc1[N+](=O)[O-] to CC1(C)Cc2cccc(OCC(=O)N3CCN(c4cccc(C(F)(F)F)c4)CC3)c2O1, the “hERG current change (%, negative = inhibition) at 10uM” value rises from -44% to 1.57%.

Compared with CCn1c(C)nnc1SCC(=O)Nc1ccc(Cl)cc1, O=C(Nc1ccc(Cl)cc1)C1CCCN(c2ncnc3c2nc2n3CCCCC2)C1 (stereo not drawn) is lower in “hERG current change (%, negative = inhibition) at 10uM” value: 10.3% for the first, -50.1% for the second.

Going from Cc1ccc(NC(=O)C2CCCN(c3ncnc4c3nc3n4CCCCC3)C2)cc1Cl (stereo not drawn) to CC(=O)c1ccc(NC(=O)C2CCCN(c3ncnc4c3nc3n4CCCCC3)C2)cc1 (stereo not drawn), the “hERG current change (%, negative = inhibition) at 10uM” value falls from -6.39% to -24.1%.

First: COc1ccc2no[n+]([O-])c2c1
Second: COc1ccc(NC(=O)CSc2nnc(NC(=O)C3CCC3)s2)c(OC)c1
The “hERG current change (%, negative = inhibition) at 10uM” value of the first is higher: 28.1% for the first, 12.6% for the second.

Compared with CC(C)(C)N(Cc1cc2ccccc2[nH]c1=O)C(=O)c1ccco1, Cn1c(=O)c2c(nc(NCc3ccco3)n2CC(O)COc2ccccc2)n(C)c1=O (stereo not drawn) is lower in “hERG current change (%, negative = inhibition) at 10uM” value: 8.21% for the first, -25.9% for the second.

First: CS(=O)(=O)Oc1ccc2c(c1)O/C(=C\C=C\c1ccccc1)C2=O
Second: CCOC(=O)c1oc2ccccc2c1NC(=O)c1ccc(S(=O)(=O)N(C)C)cc1
The “hERG current change (%, negative = inhibition) at 10uM” value of the first is lower: 8.05% for the first, 13% for the second.

Compared with CC(C)N(C(=O)Nc1ccc2nsnc2c1)C(C)C, Cc1oc(S(=O)(=O)N2CCCCC2)cc1NC(=O)Nc1ccc(F)cc1 is higher in “hERG current change (%, negative = inhibition) at 10uM” value: 0.592% for the first, 3.43% for the second.

First: CC1(C)Cc2cccc(OCC(=O)N3CCN(c4ccccc4F)CC3)c2O1
Second: CC1(C)Cc2cccc(OCC(=O)N3CCN(c4ccccc4Cl)CC3)c2O1
The “hERG current change (%, negative = inhibition) at 10uM” value of the first is higher: -22.4% for the first, -64.3% for the second.

Compared with CC1(C)Cc2cccc(OCC(=O)N3CCN(c4ccc([N+](=O)[O-])cc4)CC3)c2O1, CC1(C)Cc2cccc(OCC(=O)N3CCN(c4ccc(F)cc4)CC3)c2O1 is higher in “hERG current change (%, negative = inhibition) at 10uM” value: -70.3% for the first, -69.5% for the second.

Going from CC1(C)Cc2cccc(OCC(=O)N3CCN(c4cccc(Cl)c4)CC3)c2O1 to Cc1cccc(N2CCN(C(=O)COc3cccc4c3OC(C)(C)C4)CC2)c1C, the “hERG current change (%, negative = inhibition) at 10uM” value rises from -4.1% to -2.16%.

Going from CC1(C)Cc2cccc(OCC(=O)N3CCN(S(=O)(=O)c4ccc(F)cc4)CC3)c2O1 to CCn1cc(C(=O)O)c(=O)c2cc(F)c(N3CCN(S(=O)(=O)c4ccc(NC(=O)OC)cc4)CC3)cc21, the “hERG current change (%, negative = inhibition) at 10uM” value rises from -21.6% to 21.8%.

Going from COc1ccc(S(=O)(=O)N2CCN(C3CCCC(C)C3)CC2)cc1.O=C(O)C(=O)O (stereo not drawn) to COc1ccc(OC)c(CN2CCC(N3CCC(C(=O)NC4CC4)CC3)CC2)c1, the “hERG current change (%, negative = inhibition) at 10uM” value rises from -16.7% to -11.1%.

Compared with CN(C)S(=O)(=O)c1ccc(N2CCCC2)c(C(=O)Nc2nc(-c3cc(F)ccc3F)cs2)c1, COc1ccc(C(=O)N(C)C2CCCN(Cc3ccccc3F)C2)cc1OC (stereo not drawn) is higher in “hERG current change (%, negative = inhibition) at 10uM” value: 0.334% for the first, 11.1% for the second.

First: CCOCCCN(C)C1CCN(C(=O)c2oc3ccccc3c2NC(=O)c2cccc([N+](=O)[O-])c2)CC1
Second: CCC(CC)C(=O)Nc1c(C(=O)N2CCN(c3ccccc3)CC2)oc2ccccc12
The “hERG current change (%, negative = inhibition) at 10uM” value of the first is lower: -79.7% for the first, 3.17% for the second.

Compared with CS(=O)(=O)O.OC(c1cc(C(F)(F)F)nc2c(Cl)cc(Cl)cc12)C1CCCCN1 (stereo not drawn), COc1ccc(CN2CCC(Oc3cc(C(=O)NC4CC4)ccc3OC)CC2)c(O)c1 is lower in “hERG current change (%, negative = inhibition) at 10uM” value: -23.8% for the first, -77.3% for the second.

First: CC(=O)NC1C(Oc2ccccc2C)OC2COC(c3ccco3)OC2C1O (stereo not drawn)
Second: Cc1ccccc1OCC(O)Cn1c(NCc2ccco2)nc2c1c(=O)n(C)c(=O)n2C (stereo not drawn)
The “hERG current change (%, negative = inhibition) at 10uM” value of the first is higher: 3.59% for the first, -52.1% for the second.

Compared with COc1ccc(-c2c(C(C)=O)c(C)nc3sc4c(=O)[nH]nnc4c23)cc1, COc1ccc(CN2CCC(Oc3ccc(C(=O)NCc4ccccn4)cc3)CC2)c(F)c1 is lower in “hERG current change (%, negative = inhibition) at 10uM” value: 8.95% for the first, -12.6% for the second.

Compared with COc1cc(C(=O)NC2Cc3ccccc3C2)ccc1OC1CCN(C(C)=O)CC1, COc1ccc(C(=O)NC2CCc3ccccc32)cc1OC1CCN(C(C)=O)CC1 (stereo not drawn) is lower in “hERG current change (%, negative = inhibition) at 10uM” value: 4.22% for the first, -0.012% for the second.

Going from CCOc1ccccc1CN1CCC(Oc2cccc(C(=O)NCCOC)c2)CC1 to C=CCOc1ccccc1CN1CCC(Oc2cc(C(=O)NC3CC3)ccc2OC)CC1, the “hERG current change (%, negative = inhibition) at 10uM” value falls from -30.8% to -72.2%.

First: COc1ccc(C(=O)NC2CC2)cc1OC1CCN(Cc2ccccc2O)CC1
Second: COc1ccc(C(=O)NC2CC2)cc1OC1CCN(Cc2ccccc2F)CC1
The “hERG current change (%, negative = inhibition) at 10uM” value of the first is lower: -102% for the first, -78% for the second.

Compared with COc1ccc(C(=O)NCCc2ccccc2F)cc1OC1CCN(C(C)=O)CC1, C=CCC(O)(CC=C)CNC(=O)c1ccc(OC)c(OC2CCN(C(C)=O)CC2)c1 is higher in “hERG current change (%, negative = inhibition) at 10uM” value: 4.19% for the first, 14.9% for the second.

Reference: PMC4336329 (PLoS ONE, 2015)
